Measurements: PMC7862700, “An all-to-all approach to the identification of sequence-specific readers for epigenetic DNA modifications on cytosine”

Tests used:
Test in all cases: DAPPL (digital affinity profiling via proximity ligation, sequencing); 10 mM Tris-HCl pH 7.5, 50 mM NaCl, 1 mM DTT, 4% glycerol, room temperature, 30 min; GST-TFs on glutathione beads, 16-mer random dsDNA library, 0.1% formaldehyde crosslink after washing; high values mean tight binding
FEV = molecular target: T1, FEV (Homo sapiens, UniProt Q99581 1-238); settings: protein: recombinant; tags: N-terminal GST; dsDNA, one strand shown
T1 sequence: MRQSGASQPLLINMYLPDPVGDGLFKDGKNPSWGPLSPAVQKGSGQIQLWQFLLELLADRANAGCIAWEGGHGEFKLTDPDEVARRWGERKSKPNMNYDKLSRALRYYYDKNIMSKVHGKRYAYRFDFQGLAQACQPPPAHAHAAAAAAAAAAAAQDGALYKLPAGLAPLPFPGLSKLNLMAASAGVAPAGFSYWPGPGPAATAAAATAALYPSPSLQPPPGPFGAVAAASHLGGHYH
In short: (§1)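 Pools of DNA-barcoded human transcription factors, expressed in yeast as GST fusions on glutathione beads and combined with a tag-only sample, were incubated with 200 nmole of a 16-mer random double-stranded DNA library. Incubation took 30 min at room temperature in Tris/NaCl/DTT/glycerol buffer and was followed by washing, 0.1% formaldehyde crosslinking, proximity ligation (BsaI/T4 ligase, 1 h, 37 °C), PCR amplification and sequencing on an Illumina NextSeq500. Binding signal is the ratio of a hexamer's read frequency for a factor to its frequency for the tag-only sample.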

ETV5 = ETV5 (Homo sapiens, UniProt P41161 1-510); settings: protein: recombinant; tags: N-terminal GST; dsDNA, one strand shown
Chain of ETV5 (P41161 whole entry): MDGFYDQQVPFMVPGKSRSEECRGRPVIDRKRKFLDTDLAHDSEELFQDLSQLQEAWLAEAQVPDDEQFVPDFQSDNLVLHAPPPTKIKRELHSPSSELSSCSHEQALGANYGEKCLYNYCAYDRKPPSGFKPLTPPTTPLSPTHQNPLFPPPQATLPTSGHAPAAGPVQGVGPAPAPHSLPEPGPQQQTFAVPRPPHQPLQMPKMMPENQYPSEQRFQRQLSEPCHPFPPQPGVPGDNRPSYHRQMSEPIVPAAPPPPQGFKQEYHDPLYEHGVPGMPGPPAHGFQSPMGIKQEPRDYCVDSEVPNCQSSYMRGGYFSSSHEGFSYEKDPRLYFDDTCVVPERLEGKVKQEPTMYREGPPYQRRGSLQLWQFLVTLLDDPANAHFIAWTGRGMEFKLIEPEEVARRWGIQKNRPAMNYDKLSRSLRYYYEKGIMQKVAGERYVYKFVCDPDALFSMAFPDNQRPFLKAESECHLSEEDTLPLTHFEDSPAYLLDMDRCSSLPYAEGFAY
In short: as §1

HSF1 = HSF1 (Homo sapiens, UniProt Q00613 1-529); settings: protein: recombinant; tags: N-terminal GST; chain copies: 3; dsDNA, one strand shown
Chain of HSF1 (Q00613 whole entry): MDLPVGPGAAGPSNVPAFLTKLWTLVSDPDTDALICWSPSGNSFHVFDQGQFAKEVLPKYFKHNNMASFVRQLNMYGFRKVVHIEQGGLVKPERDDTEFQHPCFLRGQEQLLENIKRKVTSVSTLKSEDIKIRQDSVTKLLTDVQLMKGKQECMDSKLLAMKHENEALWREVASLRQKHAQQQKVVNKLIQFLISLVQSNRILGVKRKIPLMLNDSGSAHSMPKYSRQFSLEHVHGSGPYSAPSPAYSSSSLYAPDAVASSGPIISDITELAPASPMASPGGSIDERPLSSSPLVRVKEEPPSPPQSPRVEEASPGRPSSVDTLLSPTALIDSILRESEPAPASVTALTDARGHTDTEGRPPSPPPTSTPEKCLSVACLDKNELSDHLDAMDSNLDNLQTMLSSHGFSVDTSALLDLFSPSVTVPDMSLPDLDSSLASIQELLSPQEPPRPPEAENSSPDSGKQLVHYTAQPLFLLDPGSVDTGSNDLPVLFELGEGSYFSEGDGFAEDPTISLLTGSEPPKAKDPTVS
In short: as §1

SPIC = molecular target: T2, SPIC (Homo sapiens, UniProt Q8N5J4 1-248); settings: protein: recombinant; tags: N-terminal GST; dsDNA, one strand shown
T2 sequence: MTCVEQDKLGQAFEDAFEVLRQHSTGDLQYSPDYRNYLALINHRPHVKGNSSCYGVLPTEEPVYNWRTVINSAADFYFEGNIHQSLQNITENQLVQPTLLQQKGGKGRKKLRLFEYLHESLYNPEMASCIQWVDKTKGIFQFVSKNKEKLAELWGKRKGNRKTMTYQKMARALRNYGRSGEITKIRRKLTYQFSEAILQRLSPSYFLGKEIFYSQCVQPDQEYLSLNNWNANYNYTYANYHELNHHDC
In short: as §1

ELF4 = ELF4 (Homo sapiens, UniProt Q99607 1-663); settings: protein: recombinant; tags: N-terminal GST; dsDNA, one strand shown
Chain of ELF4 (Q99607 whole entry): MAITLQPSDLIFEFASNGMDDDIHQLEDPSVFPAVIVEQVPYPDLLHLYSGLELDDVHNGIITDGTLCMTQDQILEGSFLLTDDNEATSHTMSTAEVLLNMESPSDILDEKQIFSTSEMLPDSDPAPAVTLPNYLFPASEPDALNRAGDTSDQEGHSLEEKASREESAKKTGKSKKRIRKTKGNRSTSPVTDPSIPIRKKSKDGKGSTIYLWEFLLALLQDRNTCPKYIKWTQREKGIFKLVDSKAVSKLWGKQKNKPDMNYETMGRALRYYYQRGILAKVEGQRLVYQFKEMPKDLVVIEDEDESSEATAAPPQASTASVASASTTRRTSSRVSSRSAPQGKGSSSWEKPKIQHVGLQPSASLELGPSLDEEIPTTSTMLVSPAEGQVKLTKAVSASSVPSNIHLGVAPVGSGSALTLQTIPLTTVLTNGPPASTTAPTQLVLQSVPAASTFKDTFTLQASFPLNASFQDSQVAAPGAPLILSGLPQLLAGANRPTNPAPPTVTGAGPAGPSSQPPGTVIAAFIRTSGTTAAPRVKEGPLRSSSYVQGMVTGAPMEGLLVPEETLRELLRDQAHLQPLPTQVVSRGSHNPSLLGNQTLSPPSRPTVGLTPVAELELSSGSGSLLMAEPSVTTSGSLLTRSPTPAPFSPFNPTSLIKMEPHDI
In short: as §1

ELK4 = molecular target: T3, ELK4 (Homo sapiens, UniProt P28324-2 1-405); settings: protein: recombinant; tags: N-terminal GST; dsDNA, one strand shown
T3 sequence: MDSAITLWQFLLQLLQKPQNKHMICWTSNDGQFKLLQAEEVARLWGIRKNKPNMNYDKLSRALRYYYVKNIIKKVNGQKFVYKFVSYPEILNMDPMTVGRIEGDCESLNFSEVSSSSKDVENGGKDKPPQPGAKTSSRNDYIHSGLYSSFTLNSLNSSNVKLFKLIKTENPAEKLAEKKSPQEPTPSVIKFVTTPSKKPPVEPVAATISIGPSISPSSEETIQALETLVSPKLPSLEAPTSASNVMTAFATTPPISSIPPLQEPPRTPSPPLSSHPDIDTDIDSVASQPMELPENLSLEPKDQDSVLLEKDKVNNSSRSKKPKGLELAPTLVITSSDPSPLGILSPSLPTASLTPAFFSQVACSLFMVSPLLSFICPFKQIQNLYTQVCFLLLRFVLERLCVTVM
In short: as §1

ETV2 = molecular target: T4, ETV2 (Homo sapiens, UniProt O00321 1-342); settings: protein: recombinant; tags: N-terminal GST; dsDNA, one strand shown
T4 sequence: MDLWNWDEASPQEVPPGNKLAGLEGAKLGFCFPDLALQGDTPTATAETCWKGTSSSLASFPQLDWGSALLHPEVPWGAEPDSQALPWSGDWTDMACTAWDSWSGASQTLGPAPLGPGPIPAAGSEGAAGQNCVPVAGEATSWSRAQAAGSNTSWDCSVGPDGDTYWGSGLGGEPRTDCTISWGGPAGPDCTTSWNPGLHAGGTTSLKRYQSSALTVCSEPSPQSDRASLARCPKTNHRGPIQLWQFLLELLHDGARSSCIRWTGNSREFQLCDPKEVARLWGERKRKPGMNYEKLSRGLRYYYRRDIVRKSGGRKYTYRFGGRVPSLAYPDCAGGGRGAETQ
In short: as §1

ELF3 = molecular target: T5, ELF3 (Homo sapiens, UniProt P78545 1-371); settings: protein: recombinant; tags: N-terminal GST; dsDNA, one strand shown
T5 sequence: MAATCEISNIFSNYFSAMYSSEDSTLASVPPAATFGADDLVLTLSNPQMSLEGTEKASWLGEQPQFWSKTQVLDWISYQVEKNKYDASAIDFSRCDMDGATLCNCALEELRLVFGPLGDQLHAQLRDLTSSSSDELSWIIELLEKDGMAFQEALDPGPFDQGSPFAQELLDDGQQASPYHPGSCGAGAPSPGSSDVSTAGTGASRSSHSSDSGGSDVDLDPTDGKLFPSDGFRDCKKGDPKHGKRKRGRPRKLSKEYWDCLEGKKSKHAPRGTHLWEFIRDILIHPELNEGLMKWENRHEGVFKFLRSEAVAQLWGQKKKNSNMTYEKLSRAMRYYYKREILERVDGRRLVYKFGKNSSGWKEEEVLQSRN
In short: as §1

CRX = CRX (Homo sapiens, UniProt O43186 1-299); settings: protein: recombinant; tags: N-terminal GST; dsDNA, one strand shown
Chain of CRX (O43186 whole entry): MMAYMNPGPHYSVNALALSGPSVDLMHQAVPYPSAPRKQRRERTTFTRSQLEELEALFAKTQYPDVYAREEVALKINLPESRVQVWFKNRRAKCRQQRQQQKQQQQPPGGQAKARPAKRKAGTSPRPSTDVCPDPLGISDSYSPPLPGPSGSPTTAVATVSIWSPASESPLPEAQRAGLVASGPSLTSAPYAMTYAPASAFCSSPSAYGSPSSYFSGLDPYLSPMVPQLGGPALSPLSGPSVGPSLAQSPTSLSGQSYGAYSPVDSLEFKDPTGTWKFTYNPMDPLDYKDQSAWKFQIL
In short: as §1

ETV1 = ETV1 (Homo sapiens, UniProt P50549 1-477); settings: protein: recombinant; tags: N-terminal GST; dsDNA, one strand shown
Chain of ETV1 (P50549 whole entry): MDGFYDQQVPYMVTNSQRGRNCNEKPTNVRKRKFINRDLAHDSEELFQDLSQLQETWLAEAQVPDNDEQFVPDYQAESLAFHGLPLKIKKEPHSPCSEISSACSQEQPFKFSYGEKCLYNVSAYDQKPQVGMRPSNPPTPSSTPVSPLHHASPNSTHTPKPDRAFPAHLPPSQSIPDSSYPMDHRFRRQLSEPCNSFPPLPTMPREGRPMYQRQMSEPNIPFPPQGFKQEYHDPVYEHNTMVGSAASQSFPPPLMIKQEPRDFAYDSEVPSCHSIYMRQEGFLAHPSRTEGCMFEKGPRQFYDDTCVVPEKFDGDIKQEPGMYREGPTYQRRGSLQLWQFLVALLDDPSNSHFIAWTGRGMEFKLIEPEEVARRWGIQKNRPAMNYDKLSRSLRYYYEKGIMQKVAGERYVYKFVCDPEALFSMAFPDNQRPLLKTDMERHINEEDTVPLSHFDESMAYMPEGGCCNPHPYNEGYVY
In short: as §1

ERF = molecular target: T6, ERF (Homo sapiens, UniProt P50548 1-548); settings: protein: recombinant; tags: N-terminal GST; dsDNA, one strand shown
T6 sequence: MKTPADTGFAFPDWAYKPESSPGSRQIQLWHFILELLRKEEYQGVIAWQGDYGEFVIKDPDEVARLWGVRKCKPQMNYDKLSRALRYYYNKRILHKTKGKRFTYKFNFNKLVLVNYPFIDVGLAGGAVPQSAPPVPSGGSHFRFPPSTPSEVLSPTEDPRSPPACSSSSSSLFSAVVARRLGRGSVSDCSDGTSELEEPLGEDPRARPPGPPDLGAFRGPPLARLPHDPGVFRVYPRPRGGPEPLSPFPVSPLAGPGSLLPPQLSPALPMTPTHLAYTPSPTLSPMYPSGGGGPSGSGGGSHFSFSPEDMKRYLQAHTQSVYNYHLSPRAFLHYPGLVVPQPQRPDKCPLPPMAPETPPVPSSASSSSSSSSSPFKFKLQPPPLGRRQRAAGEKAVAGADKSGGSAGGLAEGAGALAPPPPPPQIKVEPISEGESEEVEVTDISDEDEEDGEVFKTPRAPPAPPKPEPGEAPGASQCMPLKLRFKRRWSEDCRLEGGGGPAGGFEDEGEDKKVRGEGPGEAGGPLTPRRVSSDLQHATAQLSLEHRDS
In short: as §1

ETV3L = molecular target: T7, ETV3L (Homo sapiens, UniProt Q6ZN32 1-361); settings: protein: recombinant; tags: N-terminal GST; dsDNA, one strand shown
T7 sequence: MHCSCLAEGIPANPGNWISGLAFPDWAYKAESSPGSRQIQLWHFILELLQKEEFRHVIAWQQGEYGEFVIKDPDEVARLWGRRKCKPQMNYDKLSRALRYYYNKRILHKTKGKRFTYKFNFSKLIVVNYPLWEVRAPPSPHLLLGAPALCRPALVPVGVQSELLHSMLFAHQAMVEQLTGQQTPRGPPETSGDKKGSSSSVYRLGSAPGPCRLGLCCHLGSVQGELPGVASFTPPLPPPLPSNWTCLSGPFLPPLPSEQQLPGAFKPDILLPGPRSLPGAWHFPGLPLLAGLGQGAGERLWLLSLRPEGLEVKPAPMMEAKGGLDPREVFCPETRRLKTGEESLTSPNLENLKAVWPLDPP
In short: as §1

ETS2 = molecular target: T8, ETS2 (Homo sapiens, UniProt P15036 1-469); settings: protein: recombinant; tags: N-terminal GST; dsDNA, one strand shown
T8 sequence: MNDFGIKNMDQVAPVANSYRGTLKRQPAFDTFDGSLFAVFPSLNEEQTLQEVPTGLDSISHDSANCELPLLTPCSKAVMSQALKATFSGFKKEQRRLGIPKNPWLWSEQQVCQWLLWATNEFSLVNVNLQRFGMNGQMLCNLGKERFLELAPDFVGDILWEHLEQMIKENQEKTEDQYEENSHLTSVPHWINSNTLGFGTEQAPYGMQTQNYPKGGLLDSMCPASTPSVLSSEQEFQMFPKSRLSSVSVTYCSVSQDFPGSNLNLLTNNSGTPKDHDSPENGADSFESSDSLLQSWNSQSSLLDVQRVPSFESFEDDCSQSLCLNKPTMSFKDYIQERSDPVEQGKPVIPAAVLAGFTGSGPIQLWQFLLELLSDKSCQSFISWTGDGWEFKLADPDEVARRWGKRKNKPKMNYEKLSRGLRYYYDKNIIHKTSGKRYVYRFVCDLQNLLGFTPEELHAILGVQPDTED
In short: as §1

SPDEF = molecular target: T9, SPDEF (Homo sapiens, UniProt O95238 1-335); settings: protein: recombinant; tags: N-terminal GST; dsDNA, one strand shown
T9 sequence: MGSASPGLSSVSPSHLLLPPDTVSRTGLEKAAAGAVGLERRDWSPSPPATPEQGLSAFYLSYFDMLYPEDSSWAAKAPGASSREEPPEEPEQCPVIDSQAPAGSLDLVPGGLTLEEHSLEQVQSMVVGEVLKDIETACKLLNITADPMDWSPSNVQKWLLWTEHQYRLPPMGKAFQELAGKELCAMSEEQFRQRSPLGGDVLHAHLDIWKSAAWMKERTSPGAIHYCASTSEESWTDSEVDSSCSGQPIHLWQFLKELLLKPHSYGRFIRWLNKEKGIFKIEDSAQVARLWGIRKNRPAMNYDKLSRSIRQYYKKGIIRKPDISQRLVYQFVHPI
In short: as §1

ETV7 = molecular target: T10, ETV7 (Homo sapiens, UniProt Q9Y603 1-341); settings: protein: recombinant; tags: N-terminal GST; dsDNA, one strand shown
T10 sequence: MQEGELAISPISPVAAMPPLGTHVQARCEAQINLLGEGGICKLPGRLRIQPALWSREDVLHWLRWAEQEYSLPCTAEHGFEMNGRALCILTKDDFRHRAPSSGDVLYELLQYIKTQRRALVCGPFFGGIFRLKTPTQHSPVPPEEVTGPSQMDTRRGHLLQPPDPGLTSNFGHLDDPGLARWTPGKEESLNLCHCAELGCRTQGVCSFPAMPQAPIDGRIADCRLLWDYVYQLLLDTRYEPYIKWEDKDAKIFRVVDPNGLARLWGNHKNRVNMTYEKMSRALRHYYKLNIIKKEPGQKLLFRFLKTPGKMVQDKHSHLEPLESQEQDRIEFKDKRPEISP
In short: as §1

ELF5 = molecular target: T11, ELF5 (Homo sapiens, UniProt Q9UKW6-2 1-255); settings: protein: recombinant; tags: N-terminal GST; dsDNA, one strand shown
T11 sequence: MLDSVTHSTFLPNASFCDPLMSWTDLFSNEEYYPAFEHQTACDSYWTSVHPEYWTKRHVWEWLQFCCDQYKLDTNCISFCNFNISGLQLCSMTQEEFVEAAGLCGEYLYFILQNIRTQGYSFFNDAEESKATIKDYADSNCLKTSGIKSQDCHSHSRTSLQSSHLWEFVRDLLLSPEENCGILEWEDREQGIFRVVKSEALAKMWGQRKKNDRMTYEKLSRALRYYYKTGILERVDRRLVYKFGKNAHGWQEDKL
In short: as §1

ETV3 = molecular target: T12, ETV3 (Homo sapiens, UniProt P41162-2 1-143); settings: protein: recombinant; tags: N-terminal GST; dsDNA, one strand shown
T12 sequence: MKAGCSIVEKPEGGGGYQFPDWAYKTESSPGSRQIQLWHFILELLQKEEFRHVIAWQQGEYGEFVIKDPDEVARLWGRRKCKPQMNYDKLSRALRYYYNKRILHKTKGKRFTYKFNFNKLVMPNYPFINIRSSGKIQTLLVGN
In short: as §1

ETV6 = ETV6 (Homo sapiens, UniProt P41212 1-452); settings: protein: recombinant; tags: N-terminal GST; dsDNA, one strand shown
Chain of ETV6 (P41212 whole entry): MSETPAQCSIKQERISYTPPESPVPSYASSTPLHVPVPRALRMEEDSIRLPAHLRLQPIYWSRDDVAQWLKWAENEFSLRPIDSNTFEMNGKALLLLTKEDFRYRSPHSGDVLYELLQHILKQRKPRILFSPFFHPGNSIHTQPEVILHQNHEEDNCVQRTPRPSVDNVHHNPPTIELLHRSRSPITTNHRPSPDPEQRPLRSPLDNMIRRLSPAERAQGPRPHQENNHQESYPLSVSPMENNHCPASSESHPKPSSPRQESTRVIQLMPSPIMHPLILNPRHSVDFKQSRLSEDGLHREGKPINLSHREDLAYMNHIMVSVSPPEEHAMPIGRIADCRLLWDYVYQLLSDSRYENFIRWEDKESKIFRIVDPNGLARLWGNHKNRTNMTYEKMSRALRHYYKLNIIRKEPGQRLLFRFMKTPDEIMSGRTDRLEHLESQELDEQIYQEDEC
In short: as §1

## CTTCTC
FEV
  binding signal: 1.35 fold enrichment (6-mer frequency, TF over GST control)
ETV5
  binding signal: 1.27 fold enrichment (6-mer frequency, TF over GST control)
HSF1
  binding signal: 2.19 fold enrichment (6-mer frequency, TF over GST control)
SPIC
  binding signal: 1.55 fold enrichment (6-mer frequency, TF over GST control)
ELF4
  binding signal: 1.39 fold enrichment (6-mer frequency, TF over GST control)
ELK4
  binding signal: 1.42 fold enrichment (6-mer frequency, TF over GST control)
ETV2
  binding signal: 1.39 fold enrichment (6-mer frequency, TF over GST control)
ELF3
  binding signal: 1.47 fold enrichment (6-mer frequency, TF over GST control)
CRX
  binding signal: 1.56 fold enrichment (6-mer frequency, TF over GST control)
ETV1
  binding signal: 1.39 fold enrichment (6-mer frequency, TF over GST control)
ERF
  binding signal: 1.33 fold enrichment (6-mer frequency, TF over GST control)
ETV3L
  binding signal: 1.39 fold enrichment (6-mer frequency, TF over GST control)
ETS2
  binding signal: 1.32 fold enrichment (6-mer frequency, TF over GST control)
SPDEF
  binding signal: 1.33 fold enrichment (6-mer frequency, TF over GST control)
ETV7
  binding signal: 1.32 fold enrichment (6-mer frequency, TF over GST control)
ELF5
  binding signal: 1.52 fold enrichment (6-mer frequency, TF over GST control)
ETV3
  binding signal: 1.31 fold enrichment (6-mer frequency, TF over GST control)
ETV6
  binding signal: 1.37 fold enrichment (6-mer frequency, TF over GST control)
